Screens (PubChem)
Shown are actives, neighbours in structure and some others; about 1.3% of the full set was active somewhere.
KCNH2 3.1 block – blocks the human KCNH2 3.1 channel isoform. AID 720553. actives 0.95% (n = 340,000). U2OS KCNH2 3.1, thallium flux FluxOr; active compounds read low. activity change, % (tested at about 1.8 µM);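 active = maximum activity change below -70%; inconclusive = maximum activity change from -70% to -50%; inactive = maximum activity change above -50%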;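 also: thallium influx rate constant from kinetic fluorescence after stimulation buffer; % is scaled to controls: 0 for no effect and ±100 for the full control effect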
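Channel expression came from 3.1 mutant virus (1.77 x 10^8 /mL) applied to suspended U2OS cells for 4 h. Flux was tracked with FluxOr dye plus Red40 quencher, and kinetic rate constants normalized to controls.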
KCNH2 WT inh – inhibitors of human wildtype KCNH2 potassium channel | Q12809 | U2OS, BacMam KCNH2, thallium flux FluxOr; active compounds read low | activity change, % at 1.84 µM | actives 0.37% (n = 340,000);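 active = maximum activity change below -70%; inconclusive = maximum activity change between -70% and -50%; inactive = maximum activity change above -50%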; also: % is scaled to controls: 0 for no effect and ±100 for the full control effect
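U2OS cells were transduced with wild-type KCNH2 virus (2.03 x 10^8 / mL) for 4 h at room temperature, then cultured overnight at 37 C. Thallium flux was read with FluxOr dye. Rate constants were normalized to DMSO controls.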
TRPV1 PAM – potentiators of human vanilloid receptor 1 (TRPV1); potentiation, % at 8.33 µM; Q8NER1; TRPV1-expressing cells, Fluo-8 calcium influx, capsaicin EC20 potentiation; actives 0.02% (n = 320,000); AID 540277; in the data active = potentiation above about 80%; inconclusive = between about 30% and that limit; also: 0% is about no effect
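TRPV1-expressing cells were cultured overnight at 35.5C and loaded with Fluo-8 calcium dye for 40 to 90 min at room temperature. After a 10 s baseline, compound was added and calcium influx was read kinetically for 3 min (ex 480/em 520 nm).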
TRPV1 ag – activates the human vanilloid receptor TRPV1; TRPV1-expressing cells, Fluo-8 calcium influx, agonist mode; actives 0.19% (n = 320,000); AID 540275; activation, % at 8.33 µM; in the data active = activation above about 80%; inconclusive = between about 30% and that limit; also: 0% is about no effect
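Cells expressing TRPV1 were dye-loaded with Fluo-8 and read kinetically: 10 s baseline, 3 min after compound (agonist portion), then 2 min after EC20 capsaicin (allosteric enhancer portion). Calcium-bound dye fluorescence at 480/520 nm.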
MBNL1 CUG block – inhibitors of human MBNL1 binding to CUG repeat RNA. Potency, µM (series often up to 57.5 µM), for the others: top-dose activity change, negative = inhibition, usual class: inhibitors. actives 0.036% (n = 280,000). TR-FRET MBNL1-His/biotin-(CUG)12 binding, 665/545 ratio. Q9NR56; active = well fitted inhibition curve with a large enough effect in the signal ratio, with a control signal flat, not every such curve was filed as active; inconclusive = small, poorly fitted or top-dose-only effect, or effect the other way, or a change in a side signal; inactive = no such curve, though single readings can be large or run the other way; the % refers to the signal ratio; also: potency is read from the fitted curve at half-maximal effect; % is scaled to controls: 0 for no effect and ±100 for the full control effect
Target sequence (Q9NR56 whole entry, looked up): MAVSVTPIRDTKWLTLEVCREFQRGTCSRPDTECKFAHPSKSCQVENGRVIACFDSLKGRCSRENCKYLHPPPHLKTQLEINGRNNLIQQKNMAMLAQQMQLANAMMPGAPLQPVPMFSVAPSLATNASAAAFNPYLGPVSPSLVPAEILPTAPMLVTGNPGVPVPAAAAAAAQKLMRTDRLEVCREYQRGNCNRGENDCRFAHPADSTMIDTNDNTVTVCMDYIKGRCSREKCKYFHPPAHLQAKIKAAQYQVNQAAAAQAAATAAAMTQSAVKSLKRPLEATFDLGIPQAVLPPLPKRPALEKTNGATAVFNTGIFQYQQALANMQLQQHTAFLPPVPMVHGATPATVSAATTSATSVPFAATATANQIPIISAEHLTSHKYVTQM
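Compounds (final 92 nM to 58 uM) are added to His-tagged MBNL1 and biotin-(CUG)12, then terbium anti-His antibody and streptavidin-XL665 (5 nM final). After 60 min at room temperature, the 665/545 nm ratio is read.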
MBNL1 TRFRET – confirmation of inhibitors of human MBNL1-poly(CUG) RNA binding | TR-FRET MBNL1-His / biotin-(CUG)12 binding, 60 min | shares compounds with MBNL1 CUG block | Potency, µM (top dose mostly 57.6 µM), inactives show at the highest dose activity change, negative = inhibition, hits mostly inhibitors | actives 50% (n = 140)
MBNL1-CUG Alpha – confirmation of MBNL1-(CUG)12 RNA binding inhibitors, orthogonal format | actives 30% (n = 140) | shares compounds with MBNL1 CUG block | Potency, µM (doses to about 57.7 µM), for inactives: at the top dose activity, negative = inhibition, actives largely listed as inhibitors | AlphaScreen MBNL1-His / biotin-(CUG)12 binding | AID 493205
Menin-MLL HTRF – counter-screen for MBNL1-poly(CUG) RNA binding inhibitors | shares compounds with MBNL1 CUG block | His-Menin/biotin-MLL peptide TR-FRET counterscreen | Potency, µM (titrated, usually from 57.6 µM), for inactives: top-dose activity, negative = inhibition, hits mostly inhibitors | actives 20% (n = 120)
* marks the source's active call; other numbers are inactive results. Unless noted, calls follow the shape of the dose curve; as a rule, active = well fitted curve in the direction sought with a large enough effect; inconclusive = small, poorly fitted or top-dose-only effect, or another doubt; inactive = no such curve, though single readings can be large; an effect the other way counts as inactive or inconclusive.

For CN1C[C@H](CNC(=O)OCc2ccccc2)C[C@@H]2c3cccc4c3c(cn4C)C[C@H]21 the results were KCNH2 3.1 block -11.2, KCNH2 WT inh 5.9, TRPV1 PAM -3.4, TRPV1 ag 7.5, MBNL1 CUG block inconclusive, MBNL1 TRFRET inconclusive and MBNL1-CUG Alpha inconclusive.
CCOC(=O)N1CCC(NC(=O)CCc2nc(C3=CCN(C)CC3)no2)CC1 was read as KCNH2 3.1 block -40.6, KCNH2 WT inh -8.1, TRPV1 PAM 3.9, TRPV1 ag -3.5, MBNL1 CUG block 10µM*, MBNL1 TRFRET 8.19µM*, MBNL1-CUG Alpha 3.66µM* and Menin-MLL HTRF inconclusive.
`O=c1c2ccccc2nc(CNc2ccccc2)n1-c1ccccc1` gave KCNH2 3.1 block 10.6, KCNH2 WT inh -8.0, TRPV1 PAM 4.5, TRPV1 ag 0.7 and MBNL1 CUG block -13.6%.
For Cc1cc(N(CCCl)CCCl)ccc1C=NNC(=O)Cc1cc(=O)oc2cc(O)ccc12 the results were KCNH2 3.1 block -31.7 and KCNH2 WT inh 1.8.
O=C(O)c1ccccc1S was read as TRPV1 PAM 5.9, TRPV1 ag -0.9 and MBNL1 CUG block inconclusive.
For COc1ccc(CN2CCN(C(=O)COc3ccc4ccccc4c3)CC2)c(OC)c1 the results were KCNH2 3.1 block -92.8*, KCNH2 WT inh -24.2, TRPV1 PAM -7.1, TRPV1 ag 23.2 and MBNL1 CUG block -8.2%.
For CC(=O)O[C@H]1C[C@@H]2OC3C=C(C)CCC3(C)[C@@]1(C)[C@@]21CO1 (stereo partly drawn) the results were KCNH2 3.1 block -5.3 and KCNH2 WT inh 16.2.
For COc1ccc(C(=O)C2CN(C)CC2c2ccc(Cl)cc2)cc1 (stereo not drawn) the results were KCNH2 3.1 block -12.7, KCNH2 WT inh 61.5, TRPV1 PAM 2.4, TRPV1 ag 5.4 and MBNL1 CUG block -6.9%.
For COC(=O)C1=C(c2ccc(C(C)=O)cc2)C[C@@H]2CC[C@H]1N2C(=O)N1CCCC1 the results were KCNH2 3.1 block -89.8*, KCNH2 WT inh 2.1, TRPV1 PAM -4.6 and TRPV1 ag -3.9.
For C=C[C@@H]1C2=CCOC(=O)C2=CO[C@H]1O[C@@H]1O[C@H](CO)[C@@H](O)[C@H](O)[C@H]1O the results were KCNH2 3.1 block 14.5, KCNH2 WT inh 14.1, TRPV1 PAM -1.2 and TRPV1 ag -1.4.
For CN1/C(=C\C=C\C2=[N+](C)c3ccc4ccccc4c3C2(C)C)C(C)(C)c2ccccc21 the results were TRPV1 PAM -9.8, TRPV1 ag 0.3 and MBNL1 CUG block inconclusive.
Cc1ccc(Cn2nc(C(=O)Nc3ccc(Br)cc3)cc2C)cc1 was read as KCNH2 3.1 block -7.5, KCNH2 WT inh -8.1, TRPV1 PAM -2.7, TRPV1 ag 107.9* and MBNL1 CUG block -1.3%.
Cc1c(OC(=O)N(C)C)ccc2c1O/C(=C\c1ccco1)C2=O was read as KCNH2 3.1 block -10.8, KCNH2 WT inh -8.5, TRPV1 PAM -22.8, TRPV1 ag inconclusive and MBNL1 CUG block inconclusive.
Oc1ccc2c3c1O[C@H]1c4[nH]c5ccccc5c4C[C@@]4(O)[C@@H](C2)N(CC2CC2)CC[C@]314 was read as KCNH2 3.1 block -70.5*, KCNH2 WT inh 34.0, TRPV1 PAM 7.1 and TRPV1 ag 1.7.
NNS(=O)(=O)c1ccc(Sc2ccccn2)c([N+](=O)[O-])c1 was read as KCNH2 3.1 block 28.0, KCNH2 WT inh -4.5, TRPV1 PAM 13.5, TRPV1 ag 1.4 and MBNL1 CUG block inconclusive.
COc1cccc(CCNCc2ccc(SC)cc2)c1 was read as KCNH2 3.1 block -12.2, KCNH2 WT inh 13.6, TRPV1 PAM -7.5 and TRPV1 ag 9.9.
For O=C(c1cc(-c2ccc(Cl)cc2)n(-c2ccc(Cl)cc2Cl)n1)N1CCOCC1 the results were KCNH2 3.1 block -103.6*, KCNH2 WT inh -49.0, TRPV1 PAM -9.0, TRPV1 ag inconclusive and MBNL1 CUG block -3.9%.
Screening CCOc1ccc(CN2CCCC(C(=O)c3ccccc3OC)C2)cc1 (stereo not drawn) returned KCNH2 3.1 block -83.8*, KCNH2 WT inh -29.8, TRPV1 PAM 1.4, TRPV1 ag 18.5 and MBNL1 CUG block -3.4%.
`CCOC(=O)C1(CCc2ccccc2)CCN(Cc2cccc3c2OCO3)CC1` gave KCNH2 3.1 block -97.4*, KCNH2 WT inh -111.6*, TRPV1 PAM -15.2, TRPV1 ag 13.5 and MBNL1 CUG block 3.0%.
`OC(c1cccc(Cl)c1)(c1cccc(Cl)c1)C1CN2CCC1CC2` (stereo not drawn) gave KCNH2 3.1 block -86.5*, KCNH2 WT inh inconclusive, TRPV1 PAM -9.5, TRPV1 ag 13.8 and MBNL1 CUG block -14.3%.
`CN1CC(C(=O)c2ccc([N+](=O)[O-])cc2)C(c2ccc(Cl)cc2)C1` (stereo not drawn) gave KCNH2 3.1 block -72.8*, KCNH2 WT inh -13.4, TRPV1 PAM 9.1, TRPV1 ag 6.0 and MBNL1 CUG block inconclusive.
`COc1ccc(/C=C2\SC(=O)N(CCn3cnnn3)C2=O)cc1` gave KCNH2 3.1 block 15.5, KCNH2 WT inh 4.6, TRPV1 PAM -24.5, TRPV1 ag 11.6 and MBNL1 CUG block inconclusive.
`CN1CCN(Cc2cc(=O)n3ccsc3n2)CC1` gave KCNH2 3.1 block -81.1*, KCNH2 WT inh 6.4, TRPV1 PAM inconclusive, TRPV1 ag 0.3 and MBNL1 CUG block inconclusive.
Screening Cc1cccc(NP(=O)(Oc2ccccc2)Oc2ccccc2)c1C returned KCNH2 3.1 block -7.2, KCNH2 WT inh -242.2*, TRPV1 PAM -1.0, TRPV1 ag 16.5 and MBNL1 CUG block -0.4%.
COC(=O)C1=C(c2ccc(F)cc2OCc2ccccc2)C[C@@H]2CC[C@H]1N2C(=O)NCc1ccc([N+](=O)[O-])cc1 was read as KCNH2 3.1 block -87.7*, KCNH2 WT inh -19.8, TRPV1 PAM 10.3 and TRPV1 ag 19.5.
`Cn1c(=O)oc2cc(S(=O)(=O)Nc3cccc([N+](=O)[O-])c3)ccc21` gave KCNH2 3.1 block 3.0, KCNH2 WT inh 17.4, TRPV1 PAM 2.8, TRPV1 ag 1.7 and MBNL1 CUG block inconclusive.
